# Results filed as inconclusive are left out. The source made the active and inactive calls. Rule for the calls: active = hit-call score of the fitted dose curve at least 0.9, where 1 is the maximum; inconclusive = response in the unintended direction; inactive = score below 0.9.
# Assay: CCTE_Deisenroth_AIME_384WELL_CTox_Inactive: Cytotoxicity Assessment (CTOX) in CCTE's 384-well Estrogen Receptor Transactivation Assay without AIME metabolic competence (metabolism negative), Deisenroth Lab (AID 2284039);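 note: cell viability via live-cell protease substrate cleaved to fluorescent probe; cells exposed 24 h to medium preincubated 2 h with alginate-water beads without S9; loss of fluorescence signal means loss of viability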
# How it was run: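 Fluorescent protease-substrate viability readout after 24 h exposure of VM7Luc4E2 cells to conditioned medium. Chemicals (0.002–200 uM) first sat 2 h over alginate-water beads, no S9. Data fitted bidirectionally, loss of signal meaning viability loss.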
SMILES,outcome,AC50
CCOCCOCCOCCO,inactive,–
CC(C)c1cccc(C(C)C)c1N1C(=O)c2ccc(O)cc2C1=O,inactive,–
Cn1c(=O)c2c(ncn2C)n(C)c1=O,inactive,–
CCN(C(=O)c1cc(C)cc(OC[C@H](C)Nc2ccncc2)c1)C(C)C,inactive,–
Nc1cccc(N)c1,inactive,–
CCCCCCCCO,inactive,–
COCCOc1cc2cc(C(=O)NC3CCN(C(C)C)CC3)n(CC(=O)Nc3ccc(Cl)cn3)c2cn1,inactive,–
Cc1ccc(N)cc1O,inactive,–
O=c1n(CC2CO2)c(=O)n(CC2CO2)c(=O)n1CC1CO1 (stereo not given),–,100 µM (active)
O=C(O)c1cccc(Oc2ccccc2)c1,–,0.000708 µM (active)
CC(=O)OCCC(C)C,inactive,–
Cn1c(=O)cc(Oc2ccc(F)cc2F)c2cnc(NCC(C)(C)O)nc21,inactive,–
CC(C)=CCC/C(C)=C\CO,inactive,–
Oc1ccc2c(c1)-c1ccccc1C2,–,156 µM (active)
CC1=CC(=O)CC(C)(C)C1,inactive,–
COc1cccc(-c2ccc(/C=C\CN3CCCCCC3)cc2Cl)c1,inactive,–
CNCc1ccc(NC(=O)c2c[nH]c3c2C(=O)CCC3)cc1,inactive,–
CCCCCCc1ccc(O)cc1O,–,162 µM (active)
CCOC(=O)c1ccc(C2CCC(NC[C@H](O)COc3ccc(O)c(NS(C)(=O)=O)c3)CC2)cc1 (stereo not given in full),–,128 µM (active)
COc1ccc2sc(C(=O)Nc3nnn[nH]3)c(OC(C)C)c2c1,inactive,–
COCCOCCOCCOC,inactive,–
O=C(O)c1cc(N=Nc2ccc(S(=O)(=O)Nc3ccccn3)cc2)ccc1O,–,49.7 µM (active)
CC(C)CCO,inactive,–
Nc1ccc(Nc2ccccc2)cc1,–,74.6 µM (active)
On1ccccc1=S,inactive,–

# Assay: CCTE_Shafer_MEA_dev_active_electrodes_number: CCTE's Neural Network Formation Assay for Number of Active Electrodes, Shafer Lab (AID 2284040);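 for AC50: potency for loss of active electrodes versus DMSO so lower counts are hits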
# How it was run: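 Primary rat cortical neurons on 16-electrode MEA wells, exposed from day 0 through day 12 with compound renewed at DIV 5 and 9 feeds. Active electrodes (mean firing ≥5 spikes/min) counted at DIV 5, 7, 9, 12; trapezoidal AUC across days, loss-of-signal versus DMSO.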
SMILES,outcome,AC50
Nc1nc2ncc(CNc3ccc(C(=O)N[C@@H](CCC(=O)O)C(=O)O)cc3)nc2c(=O)[nH]1,inactive,–
Cn1c(=O)c2c(ncn2C)n(C)c1=O,inactive,–
CCC(C)(C)C(=O)O[C@H]1C[C@@H](C)C=C2C=C[C@H](C)[C@H](CC[C@@H]3C[C@@H](O)CC(=O)O3)[C@H]21,–,0.801 µM (active)
O=C1CCC(N2C(=O)c3ccccc3C2=O)C(=O)N1 (stereo not given),inactive,–
CC[C@H]1OC(=O)[C@H](C)[C@@H](O[C@H]2C[C@@](C)(OC)[C@@H](O)[C@H](C)O2)[C@H](C)[C@@H](O[C@@H]2O[C@H](C)C[C@H](N(C)C)[C@H]2O)[C@](C)(O)C[C@@H](C)C(=O)[C@H](C)[C@@H](O)[C@]1(C)O,inactive,–
CNCc1ccc(NC(=O)c2c[nH]c3c2C(=O)CCC3)cc1,–,1.98 µM (active)
COc1ccc(-n2nc(C(F)F)cc2-c2ccc(S(C)=O)cc2)cc1 (stereo not given),–,10 µM (active)
O=P(OC(CCl)CCl)(OC(CCl)CCl)OC(CCl)CCl,inactive,–
CC[C@H](C)C(=O)O[C@H]1C[C@@H](C)C=C2C=C[C@H](C)[C@H](CC[C@@H]3C[C@@H](O)CC(=O)O3)[C@H]21,–,1.76 µM (active)
NC(=O)NO,inactive,–
